Several values for one entry are separate records, joined by “and”; a condition that tells them apart may be missing. Equal values may be shown once. This is part of a sample that, as a whole, favours compounds with a hit. Of some 83,000 tested, about 20% had one in any assay.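 Assay: single dose, 48 h. Readout: percent growth (0 = no net growth; negative = cell death). Active: <10.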 Unmarked numbers belong to inactive results. Activity calls are given as the source filed them.

For the experiment, the system named is MDA-MB-468 breast. Kind of experiment: NCI-60 one-dose screen, 48 h (100 = growth as untreated, 0 = no growth, -100 = all killed). The conditions noted are these: 10 µM unless noted.
Take `CN(C)CC1(C)Cc2ccsc2C1O` (configuration not stated): the growth was 104% and 109%.

For the molecule `C=C(C)[C@@H]1CC[C@]2(C(=O)O)CC[C@]3(C)[C@H](CC[C@@H]4[C@@]5(C)C/C(=C/c6cccc(I)c6)C(=O)C(C)(C)[C@@H]5CC[C@]43C)[C@@H]12`, the growth was 25.6%.

Consider `CN1C(=C2C(=O)OC(C)(C)OC2=O)CCC1C(=O)NCc1ccc(Cl)cc1Cl` (configuration not stated), for which the growth is 75%.

`CC(C)c1cc(N=O)cc(C(C)C)c1O`: the growth is 81.8%.

Take `O=C(/C=C\c1ccnc2ccccc12)c1ccc([N+](=O)[O-])cc1`: the growth was 57.5%.

Take `CNC(=O)c1cn2c3c(c(N4CCN(C)CC4)c(F)cc3c1=O)OC[C@@H]2C`: the growth is 97.7%.

On to `C=CC(=O)N1CCC[C@@H](n2nc(-c3ccc(Oc4ccccc4)cc3)c3c(N)ncnc32)C1`, for which the growth is -17.5% (active).

In the case of `O=C(/C=C/c1cn(-c2ccccc2)nc1-c1ccccc1)OCc1cn(-c2cccc([N+](=O)[O-])c2)nn1`, the growth is 107%.

As for `CC(CC(CCC(=O)O)(c1ccccc1)c1ccccc1)N(C)C` (configuration not stated), the growth was 98.4%.

On to `O=C(CN1CCOCC1)Nc1ccc2ncnc(Nc3ccc(OCc4cccc(F)c4)c(Cl)c3)c2c1`, for which the growth was -25.1% (active).

Regarding `CC(C)(C)C1CCC(=NO)CC1` (configuration not stated), the growth was 94%.

Consider `CCCCN(CCCC)C(=O)[C@H](CC)[C@@H]1CC[C@@H](C)[C@@H]([C@H](C)[C@@H](O)[C@@H](C)C(=O)[C@H](CC)C2O[C@]3(C=CC(=O)[C@]4(CC[C@@](C)([C@H]5CC[C@](O)(CC)[C@H](C)O5)O4)O3)[C@H](C)C[C@@H]2C)O1` (some centres not stated), for which the growth is -11.5% (active).
